From PubChem BioAssay come the findings set out here.

Assay [1] can be described thus: anti-His antibody binders, primary screen, artefact control for SMM control protein annotation, biochemical, small-molecule microarray, 635 nm fluorescence (AID 1128).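 Note: score merges feature fluorescence with signal-to-noise for each printed compound spot.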 To be noted: anti-His Alexa647 antibody binding, higher = more signal.
Assay [2] deals with Human papillomavirus type 1a E7 protein (residues 1-88). Description: HPV1a E7 small-molecule binders, primary screen, biochemical, small-molecule microarray, residues 1-88, 635 nm (AID 1129). Particulars: small-molecule microarray binding, fluorescence 635 nm; higher = more signal.
Assay [3] addresses Focal adhesion kinase 1 (Homo sapiens) (UniProt Q05397). Description: small-molecule microarray binders of FAK, primary screen, biochemical, 635/667 nm fluorescence, BSA, DTT (AID 1130).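 Note: composite of spot emission at 667 nm and signal to noise over triplicate slides.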 To be noted: PTK2 binding, 635 nm fluorescence, higher = more signal.
Assay [4] deals with Fibrinogen (Alexa647-labelled). Kind of assay: fibrinogen binders on compound microarrays, profiling panel, artefact control for SMM control-protein annotation, biochemical, small-molecule microarray, 635/667 nm fluorescence (AID 1131).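 Note: z-score merges 667 nm fluorescence with per-spot signal-to-noise over triplicate slides.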 Particulars: fibrinogen-A647 binding fluorescence, higher = more signal.
Assay [5] concerns the target Follistatin (Homo sapiens) (UniProt P19883). Description: follistatin binders on small-molecule microarrays, primary screen, biochemical, small-molecule microarray, 635/667 nm fluorescence (AID 1132). Particulars: FST binding, 635 nm fluorescence, higher = more signal.
Assay [6] concerns the target Fibroblast growth factor 2 (Homo sapiens) (UniProt P09038). Kind of assay: FGF2 binders on small-molecule microarrays, primary screen, biochemical, small-molecule microarray, 635/667 nm fluorescence (AID 1133). To be noted: small-molecule microarray binding, FGF2, fluorescence 635/667; higher = more signal.
The nature of assay [7]: mitochondrial membrane potential change in A549 cells, profiling panel, cell-based, JC-1 fluorescence, basal, 24 h, 100 nL (AID 1138).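 Note: A549 lung adenocarcinoma cells under basal conditions with no added stimulus; test concentration not given here.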 To be noted: higher = more signal.
The test system of assay [8] is Lefty1. Kind of assay: Lefty1 binders on small-molecule microarrays, primary screen, biochemical, small-molecule microarray, 635/667 nm fluorescence (AID 1139). Particulars: small-molecule microarray binding, fluorescence 635/667; higher = more signal.
In assay [9] the test system is wheat germ agglutinin (Triticum aestivum), Alexa647-labelled. Kind of assay: wheat germ agglutinin binders on compound microarrays, profiling panel, artefact control for SMM control-protein annotation, biochemical, small-molecule microarray, 635/667 nm fluorescence (AID 1140).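 Note: score merges 667 nm feature emission with signal to noise over triplicate slides.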 Particulars: WGA-A647 binding, 635 nm fluorescence, higher = more signal.
Assay [10] has as its target Luciferin 4-monooxygenase (Photinus pyralis) (UniProt P08659). Description: firefly luciferase enzyme inhibitors, primary screen, biochemical, luminescence, purified enzyme, 2006 set (AID 1141).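 Note: cell-free assay with purified firefly luciferase at 100 ng per well in PBS; test concentration not given here.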 To be noted: SteadyGlo luminescence, 30 min, higher = more signal, called active from +8 up or from −8 down.

Molecules are shown by their SMILES. Active and inactive are the calls of the source.

Sequence of Focal adhesion kinase 1 (Homo sapiens) (Q05397 whole entry, looked up): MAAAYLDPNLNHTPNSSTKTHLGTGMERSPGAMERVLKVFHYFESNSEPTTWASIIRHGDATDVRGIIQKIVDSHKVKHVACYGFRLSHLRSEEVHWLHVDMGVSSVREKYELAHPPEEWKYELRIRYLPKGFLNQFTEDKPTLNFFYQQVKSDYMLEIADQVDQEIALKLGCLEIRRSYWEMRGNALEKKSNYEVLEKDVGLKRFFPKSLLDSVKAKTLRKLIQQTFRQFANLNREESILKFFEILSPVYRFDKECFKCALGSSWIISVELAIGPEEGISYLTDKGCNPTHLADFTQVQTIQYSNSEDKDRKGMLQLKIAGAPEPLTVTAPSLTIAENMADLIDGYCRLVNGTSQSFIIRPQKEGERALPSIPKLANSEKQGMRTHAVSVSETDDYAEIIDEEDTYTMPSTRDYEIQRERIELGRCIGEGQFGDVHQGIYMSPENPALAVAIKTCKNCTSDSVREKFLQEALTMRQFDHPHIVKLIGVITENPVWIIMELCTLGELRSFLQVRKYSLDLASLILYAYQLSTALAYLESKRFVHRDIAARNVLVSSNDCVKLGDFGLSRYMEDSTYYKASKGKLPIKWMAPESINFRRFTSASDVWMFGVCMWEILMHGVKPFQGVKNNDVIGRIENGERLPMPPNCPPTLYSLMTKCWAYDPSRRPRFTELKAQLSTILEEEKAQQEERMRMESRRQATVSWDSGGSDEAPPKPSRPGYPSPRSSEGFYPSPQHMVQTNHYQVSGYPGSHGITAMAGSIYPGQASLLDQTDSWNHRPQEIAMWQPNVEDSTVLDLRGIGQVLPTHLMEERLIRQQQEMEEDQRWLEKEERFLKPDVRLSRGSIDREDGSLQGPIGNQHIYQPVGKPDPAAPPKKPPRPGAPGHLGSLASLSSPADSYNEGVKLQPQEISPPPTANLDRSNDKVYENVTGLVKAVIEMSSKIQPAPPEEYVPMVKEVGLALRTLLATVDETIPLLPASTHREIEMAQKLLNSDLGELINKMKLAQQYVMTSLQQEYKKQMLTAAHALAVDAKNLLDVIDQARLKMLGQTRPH
Sequence of Fibroblast growth factor 2 (Homo sapiens) (P09038 whole entry, looked up): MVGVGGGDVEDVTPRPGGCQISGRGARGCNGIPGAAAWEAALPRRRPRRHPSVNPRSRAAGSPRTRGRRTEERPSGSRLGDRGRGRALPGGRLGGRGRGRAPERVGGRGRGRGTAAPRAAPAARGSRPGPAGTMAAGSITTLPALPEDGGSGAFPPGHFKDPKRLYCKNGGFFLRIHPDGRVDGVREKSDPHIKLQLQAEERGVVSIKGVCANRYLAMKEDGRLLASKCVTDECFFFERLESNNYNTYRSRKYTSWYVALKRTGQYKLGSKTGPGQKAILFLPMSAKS
Sequence of Follistatin (Homo sapiens) (P19883 whole entry, looked up): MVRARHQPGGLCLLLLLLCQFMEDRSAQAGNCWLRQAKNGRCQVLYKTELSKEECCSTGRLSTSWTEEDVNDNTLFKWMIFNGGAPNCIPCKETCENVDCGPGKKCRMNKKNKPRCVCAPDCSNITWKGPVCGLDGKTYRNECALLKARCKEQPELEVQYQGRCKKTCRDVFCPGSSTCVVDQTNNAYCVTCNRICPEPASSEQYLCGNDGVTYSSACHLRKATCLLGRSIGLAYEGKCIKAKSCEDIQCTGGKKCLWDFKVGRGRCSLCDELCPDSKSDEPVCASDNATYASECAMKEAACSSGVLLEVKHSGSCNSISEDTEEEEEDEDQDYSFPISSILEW
Sequence of Luciferin 4-monooxygenase (Photinus pyralis) (P08659 whole entry, looked up): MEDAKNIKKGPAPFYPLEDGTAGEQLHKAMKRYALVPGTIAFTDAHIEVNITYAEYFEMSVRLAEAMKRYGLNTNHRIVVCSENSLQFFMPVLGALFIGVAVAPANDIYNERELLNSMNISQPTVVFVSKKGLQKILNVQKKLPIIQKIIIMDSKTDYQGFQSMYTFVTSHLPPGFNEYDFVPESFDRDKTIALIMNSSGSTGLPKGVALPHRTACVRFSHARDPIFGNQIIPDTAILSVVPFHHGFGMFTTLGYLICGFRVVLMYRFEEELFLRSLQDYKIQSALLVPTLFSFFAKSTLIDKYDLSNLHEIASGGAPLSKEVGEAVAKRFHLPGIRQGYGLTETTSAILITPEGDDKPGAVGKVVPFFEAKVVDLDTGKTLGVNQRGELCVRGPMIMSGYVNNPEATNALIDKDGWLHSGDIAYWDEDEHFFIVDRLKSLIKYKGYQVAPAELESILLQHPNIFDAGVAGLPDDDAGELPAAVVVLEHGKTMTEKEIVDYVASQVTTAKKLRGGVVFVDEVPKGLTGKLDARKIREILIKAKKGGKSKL

Take `O=C1O[C@@H](c2ccccc2)[C@@H](c2ccccc2)N2[C@@H](c3ccccc3OCCO)[C@]3(C(=O)Nc4ccc(C#CCCO)cc43)[C@@H](C(=O)NC[C@H](O)c3ccccc3)[C@H]12`: the composite z-score in assay [1] is 1.32; in assay [2] it was 1.25; in assay [3] it was 1.06; in assay [4], 0.847; in assay [5] it was 1.27; in assay [6] it was 0.835. The composite z-score in [8] is 0.831; in [9], 0.891. Further, the z-score was -0.928 in assay [7] and 0.808 (inactive) in assay [10].
For the compound `C=CCNC(=O)[C@@H]1[C@H]2C(=O)O[C@H](c3ccccc3)[C@H](c3ccccc3)N2[C@H](c2ccc(OCCO)cc2)[C@@]12C(=O)Nc1ccc(C#CC3(O)CCCCCC3)cc12`, the composite z-score was 2.64 in [1]; 1.18 in [2]; 0.245 in assay [3]; 0.891 in assay [4]; 1.34 in assay [5]; 0.755 in assay [6]. For the same compound, the results for the composite z-score in [8] and in assay [9] were 0.497 and 1.04, respectively. Also, the z-score in [7] is -1.21; in assay [10] it was -0.467 (inactive).
As to `CC(C)C(=C=CC[C@H](O)c1ccccc1OCCO)C[C@H](O)c1cc(Cl)cc(Cl)c1O`, the composite z-score is -0.287 in assay [1]; 1.15 in assay [2]; 0.0701 in assay [3]; 0.866 in assay [4]; 1.09 in [5]; 0.285 in [6]. For the same compound, the composite z-score is 1.27 in [8] and 1.16 in [9]. The z-score is 0.686 in assay [7] and -1.38 (inactive) in assay [10].
In the case of `CCCCCCc1nc(-c2ccc(-c3ccc(Cl)c(Cl)c3)o2)cc2c1[Si](C(C)C)(C(C)C)OC2`, the composite z-score was -0.265 in [1]; -0.819 in assay [2]; -0.0104 in assay [3]; -1.85 in assay [4]; -0.577 in assay [5]; -0.985 in assay [6]. Moreover, the composite z-score in assay [8] is -0.468; in assay [9], 0.105. Besides, the figures for the z-score in [7] and in [10] were -0.413 and -5.02 (inactive), respectively.
`C=CCC(OC(C)=O)[C@@H]1[C@@H](N(Cc2ccc(-c3cccc(C(F)(F)F)c3)o2)C(=O)c2ccc(-c3ccccc3)cc2)c2cc(OCCCO)ccc2N1C(=O)c1ccc2ccccc2c1` (stereo not given in full): the composite z-score in [1] was -0.191; in assay [2], -0.06; in [3] it was 0.0473; in assay [4], -0.0951; in [5], 1.02; in [6], 0.23. In addition, the composite z-score in assay [8] stood at 1.17; in [9], 0.0415. Also, the figures for the z-score in [7] and in [10] were 0.413 and 0.85 (inactive), respectively.
With `COCCn1c(C(=O)N(C)C)cc2c1C[C@H]1CN(C(=O)c3ccccc3)[C@@](Cc3ccc(OC)cc3)(C(=O)OC)[C@@H]21`, the composite z-score in assay [1] was 1.59; in [2] it was 1.04; in assay [3], 0.585; in assay [4], 0.837; in assay [5] it was 0.571; in [6], -0.226. The composite z-score in [8] is -0.201; in [9] it was 0.94. Further, the z-score is 1.66 in assay [7] and 0.75 (inactive) in assay [10].
As to `O=C1O[C@H](c2ccccc2)[C@H](c2ccccc2)N2[C@H]1[C@@H](C(=O)N1CCN(c3ncccn3)CC1)[C@]1(C(=O)Nc3ccc(C#CCCO)cc31)[C@H]2c1ccc(O)cc1`, the composite z-score in [1] is 0.144; in assay [2], 0.762; in assay [3], 1.38; in assay [4], 0.888; in assay [5], 0.809; in assay [6], 0.115. Besides, the composite z-score in assay [8] came out at 0.186; in [9] it was 0.766. For the same compound, the z-score in assay [7] was -0.683; in [10] it was -0.538 (inactive).
On to `CN1C(=O)C2C(C1=O)C1C=C(CCCO)C2C(C2CC2)N1Cc1cccc(OC(F)(F)F)c1` (stereo not given), for which the composite z-score in assay [1] was 1.37; in assay [2], 0.925; in assay [3] it was 1.35; in [4] it was 0.0349; in assay [5] it was -0.0603; in [6], -0.862. Also, the composite z-score in [8] is 0.0613; in assay [9] it was 1.04. The results for the z-score in [7] and in [10] were -0.198 and -0.478 (inactive), respectively.
On to `C=CCC(OC(C)=O)[C@@H]1[C@@H](N(Cc2cccc3ccccc23)C(=O)c2ccc(-c3ccccc3)cc2)c2cc(OCCCO)ccc2N1C(=O)Cc1ccc2ccccc2c1` (stereo not given in full), for which the composite z-score is 0.203 in [1]; 0.0951 in [2]; -0.166 in [3]; -0.052 in [4]; 0.592 in assay [5]; 0.0824 in assay [6]. The figures for the composite z-score in assay [8] and in [9] were -0.415 and -0.194, respectively. Besides, the z-score is 0.412 in assay [7] and 0.223 (inactive) in assay [10].
Regarding `COc1ccc([Si](C)(C)[C@H]2[C@H](CCO)O[C@@]3(C(=O)N(Cc4cccc(N5C(=O)c6ccccc6Oc6ccccc65)c4)c4ccccc43)[C@@H]2C)cc1`, the composite z-score is 0.551 in assay [1]; 0.838 in assay [2]; -0.065 in assay [3]; 0.327 in assay [4]; -0.424 in assay [5]; 0.649 in assay [6]. Besides, the composite z-score in [8] is -0.351; in [9] it was 0.805. Besides, the z-score is 0.302 in assay [7] and 0.0939 (inactive) in assay [10].
Consider `CCCCCCc1nc(Cc2cc(OC)c(OC)c(OC)c2)cc2c1[Si](C(C)C)(C(C)C)O[C@H]2c1ccccc1`, for which the composite z-score was 0.0156 in assay [1]; 0.0994 in assay [2]; -0.148 in assay [3]; 0.146 in assay [4]; 0.571 in [5]; 0.675 in assay [6]. Moreover, the composite z-score was 0.845 in [8] and -0.17 in [9]. Besides, the z-score is 0.216 in assay [7] and 0.555 (inactive) in [10].
Regarding `CCCCCC1=C2CNC(Cc3ccccc3)(C(=O)OC)C=C2C(C)C1=O` (stereo not given), the composite z-score in [1] was 1.01; in assay [2], 0.515; in [3], 0.563; in assay [4], 0.837; in assay [5], -0.216; in [6], -0.871. Further, the values for the composite z-score in assay [8] and in [9] were -0.849 and 0.0953, respectively. Moreover, the z-score in assay [7] was 1.04; in assay [10] it was 0.423 (inactive).
Take `O=C1C2C=CC(C(O)c3c(F)cccc3Cl)N(Nc3ccc([N+](=O)[O-])cc3)C2C(=O)N1c1ccccc1` (stereo not given): the composite z-score was 1.62 in assay [1]; 1.22 in assay [2]; 0.682 in assay [3]; 0.931 in assay [4]; 1.36 in [5]; 0.589 in assay [6]. The composite z-score worked out at 0.948 in assay [8] and 0.844 in [9]. Besides, the z-score in assay [7] was -0.514; in [10] it was 1.67 (inactive).
